# Data as given in PubChem BioAssay (EPA / NIEHS).
# Inconclusive results are not listed. Active and inactive are the calls of the source. The calls were made as follows: active = hit-call score of the fitted dose curve at least 0.9, where 1 is the maximum; inconclusive = response in the unintended direction; inactive = score below 0.9.
# What was measured:
# [1] = molecular target: human Peripheral-type Benzodiazepine Receptor (PBR), TSPO (gene 706) (UniProt P30536); assay: NVS_MP_hPBR: NovaScreen (NVS) Membrane Protein Assay for human Peripheral-type Benzodiazepine Receptor (PBR) (AID 2283331);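 also: hits reduce radioligand binding relative to DMSO baseline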
# Summary of the method: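 Radioligand displacement on human colonic cell membranes, 1 h incubation; bound radioactivity by filtration and scintillation counting. Primary screen in duplicate at 25 uM single concentration, actives followed up in concentration series; loss of binding versus DMSO.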
# [2] = molecular target: rat Peripheral-type Benzodiazepine Receptor (PBR), Tspo (gene 24230) (UniProt P16257); assay: NVS_MP_rPBR: NovaScreen (NVS) Membrane Protein Assay for rat Peripheral-type Benzodiazepine Receptor (PBR) (AID 2283335)
# Summary of the method: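 Radioligand displacement, rat kidney membrane prep, 1 h exposure, filter-based scintillation read; DMSO baseline, loss-of-signal scored. Primary screen at 25 uM in duplicate, actives followed up in concentration series.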
# [3] = molecular target: human Androgen Receptor (AR), AR (gene 367) (UniProt P10275); assay: NVS_NR_hAR: NovaScreen (NVS) Nuclear Receptor Binding Assay for human Androgen Receptor (AR) (AID 2283332)
# Summary of the method: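 LnCAP cell-free extract; radioligand displacement read by scintillation counting after 20 h. Primary screen single concentration 25 uM in duplicate, actives then run as concentration series; loss-of-signal fitted relative to DMSO baseline.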
# [4] = molecular target: Voltage-gated inwardly rectifying potassium channel KCNH2 (Homo sapiens) (UniProt Q12809); assay: NVS_IC_hKhERGCh: NovaScreen (NVS) Ion Channel Assay for human Potassium Channel ERG (KhERGCh) (AID 2283333)
# Summary of the method: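 Cell-free radioligand competition binding on hERG protein extracted from CHO cells, read by filter-based scintillation counting 0.75 h after dosing. Primary screen at 25 uM in duplicate, actives followed in concentration series. Signal loss fitted versus DMSO.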
# [5] = molecular target: rat Glycine Receptor, Strychnine-sensitive (GlyRStrySens), Glra1 (gene 25674) (UniProt P07727); assay: NVS_LGIC_rGlyRStrySens: NovaScreen (NVS) Ligand-Gated Ion Channel Assay for rat Glycine Receptor, Strychnine-sensitive (GlyRStrySens) (AID 2283341)
# Summary of the method: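 Radioligand displacement on rat spinal cord membranes, 1 hr, filter scintillation read-out. Single-concentration duplicate screen at 25 uM; chemicals meeting threshold (e.g., 30% inhibition) rerun in concentration-response up to 50 uM. Loss of binding fitted versus DMSO.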
# [6] = molecular target: Small conductance calcium-activated potassium channel protein 1 (Rattus norvegicus) (UniProt P70606); assay: NVS_IC_rKCaCh: NovaScreen (NVS) Ion Channel Assay for rat Potassium Channel, Ca2+ Act., VI (KCaCh) (AID 2283336)
# Protocol: NVS_IC_rKCaCh is a biochemical, single-readout assay that uses extracted gene-proteins from Rat forebrain membranes in a tissue-based cell-free assay. Measurements were taken 1 hour after chemical dosing in a 96-well plate.NVS_IC_rKCaCh is one of one assay component(s) measured or calculated from the NVS_IC_rKCaCh assay. It is designed to make measurements of radioligand binding, a form of binding reporter, as detected with scintillation counting signals by Filter-based radiodetection technology.Data from the assay component NVS_IC_rKCaCh was analyzed into 1 assay endpoint. This assay endpoint, NVS_IC_rKCaCh, was analyzed in the positive analysis fitting direction relative to DMSO as the negative control and baseline of activity. […] Furthermore, this assay endpoint can be referred to as a primary readout, because the performed assay has only produced 1 assay endpoint. […]
# Binding assays used specific radioligands (tritiated, iodinated) with non-radioactive competitive displacement ligands in agonist or antagonist protocols (as indicated) and various reference compounds and inhibitors to titrate specific binding to receptors and transporters. Most enzyme assays (CYPs, kinases, phosphatases, proteases, HDACs) used recombinant protein and specific substrates (fluorescence mostly, some colorimetric and radioactive) and inhibitors, followed by a biochemical separation of substrate and product. […]
# Chain of rat Peripheral-type Benzodiazepine Receptor (PBR), Tspo (gene 24230) (P16257 whole entry, looked up): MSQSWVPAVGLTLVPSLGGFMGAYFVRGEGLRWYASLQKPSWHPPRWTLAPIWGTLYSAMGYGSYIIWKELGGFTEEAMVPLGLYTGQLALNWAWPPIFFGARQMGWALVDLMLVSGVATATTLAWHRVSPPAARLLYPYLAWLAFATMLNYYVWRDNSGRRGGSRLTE
# Chain of human Peripheral-type Benzodiazepine Receptor (PBR), TSPO (gene 706) (P30536 whole entry, looked up): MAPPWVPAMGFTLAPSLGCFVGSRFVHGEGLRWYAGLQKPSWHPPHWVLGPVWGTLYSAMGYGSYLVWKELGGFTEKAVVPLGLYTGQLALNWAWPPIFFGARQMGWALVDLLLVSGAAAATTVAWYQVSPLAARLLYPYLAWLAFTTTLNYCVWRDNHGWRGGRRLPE
# Chain of Voltage-gated inwardly rectifying potassium channel KCNH2 (Homo sapiens) (Q12809 whole entry, looked up): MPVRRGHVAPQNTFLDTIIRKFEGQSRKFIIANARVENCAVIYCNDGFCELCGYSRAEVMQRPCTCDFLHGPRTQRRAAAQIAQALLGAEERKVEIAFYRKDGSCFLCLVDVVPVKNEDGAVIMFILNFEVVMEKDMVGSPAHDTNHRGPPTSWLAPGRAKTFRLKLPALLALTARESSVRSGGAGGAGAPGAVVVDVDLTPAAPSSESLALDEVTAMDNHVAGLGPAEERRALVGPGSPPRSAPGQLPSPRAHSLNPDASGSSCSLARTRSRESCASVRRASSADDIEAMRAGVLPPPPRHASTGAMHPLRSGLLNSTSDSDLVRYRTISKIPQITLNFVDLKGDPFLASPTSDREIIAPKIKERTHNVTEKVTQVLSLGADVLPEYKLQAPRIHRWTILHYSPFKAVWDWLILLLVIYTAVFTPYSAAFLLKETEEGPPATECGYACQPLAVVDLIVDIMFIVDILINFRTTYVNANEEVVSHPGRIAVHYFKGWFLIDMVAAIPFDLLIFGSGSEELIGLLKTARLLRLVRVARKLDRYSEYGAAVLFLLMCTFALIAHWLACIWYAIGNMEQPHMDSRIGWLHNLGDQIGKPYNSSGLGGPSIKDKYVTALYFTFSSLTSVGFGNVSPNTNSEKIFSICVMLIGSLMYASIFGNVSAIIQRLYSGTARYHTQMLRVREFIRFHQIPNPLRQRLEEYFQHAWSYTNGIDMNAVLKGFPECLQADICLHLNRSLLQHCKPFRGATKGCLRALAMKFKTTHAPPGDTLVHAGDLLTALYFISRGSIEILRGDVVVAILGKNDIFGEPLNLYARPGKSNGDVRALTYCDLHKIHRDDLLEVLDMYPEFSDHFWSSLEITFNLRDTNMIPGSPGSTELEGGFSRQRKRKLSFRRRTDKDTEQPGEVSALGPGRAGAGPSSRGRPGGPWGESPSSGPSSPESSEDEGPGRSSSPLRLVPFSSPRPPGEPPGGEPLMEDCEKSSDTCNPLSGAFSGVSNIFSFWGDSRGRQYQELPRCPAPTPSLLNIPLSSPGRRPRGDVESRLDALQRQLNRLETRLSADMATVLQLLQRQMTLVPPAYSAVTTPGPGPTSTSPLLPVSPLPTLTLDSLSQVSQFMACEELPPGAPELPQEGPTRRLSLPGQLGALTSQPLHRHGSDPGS
# Chain of rat Glycine Receptor, Strychnine-sensitive (GlyRStrySens), Glra1 (gene 25674) (P07727 whole entry, looked up): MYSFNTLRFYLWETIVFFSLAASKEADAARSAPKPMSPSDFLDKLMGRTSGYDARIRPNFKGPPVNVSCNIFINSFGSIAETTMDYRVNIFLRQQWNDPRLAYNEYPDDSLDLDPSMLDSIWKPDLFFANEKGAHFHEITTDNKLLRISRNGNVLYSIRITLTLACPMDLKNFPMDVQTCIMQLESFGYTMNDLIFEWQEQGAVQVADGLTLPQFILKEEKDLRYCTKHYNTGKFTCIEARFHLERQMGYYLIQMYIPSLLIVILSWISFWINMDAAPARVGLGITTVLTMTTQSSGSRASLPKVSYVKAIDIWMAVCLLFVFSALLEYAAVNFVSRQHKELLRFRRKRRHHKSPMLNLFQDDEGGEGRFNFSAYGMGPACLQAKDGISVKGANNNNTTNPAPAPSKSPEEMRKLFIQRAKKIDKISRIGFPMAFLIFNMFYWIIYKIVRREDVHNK
# Chain of Small conductance calcium-activated potassium channel protein 1 (Rattus norvegicus) (P70606 whole entry, looked up): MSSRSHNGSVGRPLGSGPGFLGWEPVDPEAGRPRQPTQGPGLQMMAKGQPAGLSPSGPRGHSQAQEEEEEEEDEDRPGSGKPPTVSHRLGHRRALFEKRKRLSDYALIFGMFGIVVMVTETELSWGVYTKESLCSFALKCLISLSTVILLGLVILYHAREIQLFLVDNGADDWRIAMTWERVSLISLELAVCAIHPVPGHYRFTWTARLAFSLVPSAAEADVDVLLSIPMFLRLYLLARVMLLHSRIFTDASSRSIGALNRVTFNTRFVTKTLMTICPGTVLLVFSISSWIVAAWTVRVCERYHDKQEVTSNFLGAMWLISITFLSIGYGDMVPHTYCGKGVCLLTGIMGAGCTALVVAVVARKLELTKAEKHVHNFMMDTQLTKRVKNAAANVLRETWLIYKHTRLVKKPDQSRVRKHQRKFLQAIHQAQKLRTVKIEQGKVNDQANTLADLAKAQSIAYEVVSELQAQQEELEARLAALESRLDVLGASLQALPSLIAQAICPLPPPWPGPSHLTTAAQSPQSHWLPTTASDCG
# Chain of human Androgen Receptor (AR), AR (gene 367) (P10275 whole entry, looked up): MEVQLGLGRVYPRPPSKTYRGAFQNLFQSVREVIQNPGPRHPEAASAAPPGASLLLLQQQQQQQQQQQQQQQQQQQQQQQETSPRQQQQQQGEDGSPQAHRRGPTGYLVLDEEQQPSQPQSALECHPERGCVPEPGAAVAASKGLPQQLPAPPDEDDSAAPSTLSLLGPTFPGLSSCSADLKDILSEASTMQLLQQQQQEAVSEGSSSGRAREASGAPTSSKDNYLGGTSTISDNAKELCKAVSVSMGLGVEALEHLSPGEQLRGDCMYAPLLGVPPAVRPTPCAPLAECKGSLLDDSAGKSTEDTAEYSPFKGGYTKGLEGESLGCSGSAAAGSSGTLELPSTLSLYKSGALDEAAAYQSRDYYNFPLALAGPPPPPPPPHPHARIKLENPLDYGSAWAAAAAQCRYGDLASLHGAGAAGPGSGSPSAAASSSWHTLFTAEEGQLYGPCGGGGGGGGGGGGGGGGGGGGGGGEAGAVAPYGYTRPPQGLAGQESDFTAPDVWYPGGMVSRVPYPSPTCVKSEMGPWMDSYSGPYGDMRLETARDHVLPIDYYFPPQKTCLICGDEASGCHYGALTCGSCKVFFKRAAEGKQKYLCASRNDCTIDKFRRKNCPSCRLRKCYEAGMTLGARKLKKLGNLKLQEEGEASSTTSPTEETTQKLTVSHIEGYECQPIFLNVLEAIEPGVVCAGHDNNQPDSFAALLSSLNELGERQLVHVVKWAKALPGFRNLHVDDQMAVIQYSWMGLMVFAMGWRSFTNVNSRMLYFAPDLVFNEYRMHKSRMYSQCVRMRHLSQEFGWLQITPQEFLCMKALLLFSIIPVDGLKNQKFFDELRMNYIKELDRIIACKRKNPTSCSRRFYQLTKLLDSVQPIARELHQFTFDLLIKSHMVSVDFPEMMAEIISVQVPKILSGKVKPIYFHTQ
structure (smiles),measurement,setting,value
COP(=S)(OC)Oc1nc(Cl)c(Cl)cc1Cl,AC50,[1],17.9 µM (active)
same,AC50,[2],7 µM (active)
O=C(Nc1ccccc1)Nc1ccnc(Cl)c1,outcome,[1],inactive
same,AC50,[3],5.13 µM (active)
same,AC50,[4],9.2 µM (active)
same,AC50,[2],15.6 µM (active)
same,outcome,[5],inactive
CC1COC(Cn2cncn2)(c2ccc(Oc3ccc(Cl)cc3)cc2Cl)O1 (stereo unspecified),outcome,[1],inactive
same,outcome,[2],inactive
CON(C)C(=O)Nc1ccc(Cl)c(Cl)c1,AC50,[1],11.9 µM (active) [middle of 4 runs]
same,AC50,[2],4.62 µM (active) [middle of 4 runs]
same,outcome,[6],inactive
CCOP(=S)(OCC)SCn1c(=O)oc2cc(Cl)ccc21,AC50,[1],2.65 µM (active)
same,AC50,[2],4.01 µM (active)
CCNc1nc(Cl)nc(NCC)n1,AC50,[1],46.2 µM (active)
same,outcome,[2],inactive
